Consider ten compounds from publication PMC5540273 (PLoS ONE, 2017).

One assay relates to VRK2. The note with it: concentration: 1 μM, replicates: in singlicate; n = 1.
The next assay concerns WEE1. As to conditions: n = 1.
A further assay has as its system WEE2. The note with it: n = 1.
The subject of a further assay is WNK1. The note with it: n = 1.
The next assay relates to WNK2. The note with it: n = 1.
The next assay has as its system WNK3. As to conditions: n = 1.
In the next assay the test system is WNK4. The note with it: n = 1.
For another assay, the system named is T1, YANK1.
T1 construct: gene STK32A
As to conditions: n = 1.

The test system of another assay is T2, YANK2.
T2 construct: gene STK32B
As to conditions: n = 1.

For a further assay, the system named is T3, YANK3.
T3 construct: gene STK32C
The note with it: n = 1.

A further assay has as its system T4, YES.
T4 construct: gene YES1
The note with it: n = 1.

In another assay the test system is T5, YSK1.
T5 construct: gene STK25
The note with it: n = 1.

A further assay has as its system T6, YSK4.
T6 construct: gene MAP3K19
The note with it: n = 1.

The next assay concerns ZAK. As to conditions: n = 1.
For the next assay, the system named is ZAP70. The note with it: n = 1.
For the next assay, the system named is T7, p38-alpha.
T7 construct: gene MAPK14
The note with it: concentration: 1 μM, replicates: in singlicate; n = 1.

The next assay concerns T8, p38-beta.
T8 construct: gene MAPK11
The note with it: concentration: 1 μM, replicates: in singlicate; n = 1.

The test system of the next assay is p38-delta. The note with it: n = 1.
In a further assay the test system is T9, p38-gamma.
T9 construct: gene MAPK12
The note with it: n = 1.

Where [1] appears, read: concentration: 1 μM, replicates: in singlicate.
Setting [2] is: concentration: 1 μM,replicates: in singlicate, 1 µM.

The structures appear in SMILES notation. Several values for one entry are separate records, joined by “and”; a condition that tells them apart may be missing. Identical values can stand only once. Like-named read-outs stand apart in the source and are kept apart here.
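Also: KINOMEscan kinase panel screen.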

Take `COc1cc(Nc2nccc(N3CCC(NC(=O)Nc4cc(C)ccc4C)C3)n2)cc(OC)c1OC` (stereo not shown) [GSK1379762]: the “%Inh” value turned out to be 0% with VRK2; 32% in the assay on WEE1 (setting [1]); 9% in the assay on WEE2 (setting [1]); 1% in the assay with WNK1 (setting [1]); 0% in the assay on WNK2 (setting [1]); 8% with WNK3 (setting [1]). Moreover, the “%Inh” value is recorded as 25% with WNK4 (setting [1]); 8% with YANK1 (setting [1]); 0% in the assay with YANK2 (setting [1]); 10% with YANK3 (setting [1]); 10% with YES (setting [1]); 0% with YSK1 (setting [1]). For the same compound, the “%Inh” value in the assay on YSK4 (setting [1]) came to 27%; in the assay with ZAK (setting [1]) it was 3%; in the assay on ZAP70 (setting [1]) it was 0%; with p38-alpha it was 0%; in the assay with p38-beta, 0%; in the assay on p38-delta (setting [1]) it was 32%. Further, the “%Inh” value in the assay with p38-gamma (setting [1]) was found to be 24%.

For the compound `Cc1cccc(-c2nc(C)cc(Nc3ccncc3)n2)n1` [GSK257997], the “%Inh” value with VRK2 worked out at 0%; in the assay on WEE1 (setting [1]) it was 9%; with WEE2 (setting [1]), 2%; in the assay with WNK1 (setting [1]), 6%; in the assay on WNK2 (setting [1]), 6%; in the assay on WNK3 (setting [1]) it was 6%. The “%Inh” value with WNK4 (setting [1]) is listed as 0%; with YANK1 (setting [1]), 10%; with YANK2 (setting [1]), 0%; in the assay on YANK3 (setting [1]), 5%; in the assay with YES (setting [1]) it was 15%; in the assay with YSK1 (setting [1]), 8%. The “%Inh” value with YSK4 (setting [1]) stood at 0%; with ZAK (setting [1]) it was 0%; in the assay on ZAP70 (setting [1]) it was 0%; in the assay with p38-alpha, 9%; with p38-beta, 0%; with p38-delta (setting [1]), 51%. In the assay on p38-gamma (setting [1]), the “%Inh” value was found to be 6%.

Take `Cc1ccc(NC(=O)Nc2cccc(Cl)c2)cc1-c1ccc(C(=O)Nc2ccncc2)cc1` [GSK1398468]: the “%Inh” value in the assay on VRK2 came to 0%; in the assay with WEE1 (setting [1]) it was 2%; in the assay with WEE2 (setting [1]), 21%; in the assay with WNK1 (setting [1]), 7%; in the assay on WNK2 (setting [1]), 0%; with WNK3 (setting [1]), 18%. In addition, the “%Inh” value with WNK4 (setting [1]) stood at 24%; in the assay on YANK1 (setting [1]), 10%; in the assay with YANK2 (setting [1]) it was 0%; in the assay with YANK3 (setting [1]) it was 0%; in the assay with YES (setting [1]), 13%; with YSK1 (setting [1]), 14%. Further, the “%Inh” value in the assay on YSK4 (setting [1]) was 92.3%; with ZAK (setting [1]), 68%; with ZAP70 (setting [1]) it was 20%; with p38-alpha, 37%; in the assay on p38-beta, 3%; in the assay with p38-delta (setting [1]), 37%. Moreover, the “%Inh” value with p38-gamma (setting [1]) stood at 0%.

With `O=C(Nc1ccccc1)Nc1cccc(Oc2ccc3nccn3n2)c1`, the “%Inh” value is 0% with VRK2; 0% with WEE1 (setting [1]); 41% in the assay with WEE2 (setting [1]); 0% in the assay with WNK1 (setting [1]); 0% in the assay on WNK2 (setting [1]); 0% in the assay with WNK3 (setting [1]). The “%Inh” value is 17% in the assay on WNK4 (setting [1]); 0% in the assay with YANK1 (setting [1]); 29% in the assay with YANK2 (setting [1]); 0% with YANK3 (setting [1]); 0% with YES (setting [1]); 0% in the assay with YSK1 (setting [1]). Besides, the “%Inh” value in the assay with YSK4 (setting [1]) stood at 87%; in the assay with ZAK (setting [1]), 35%; in the assay on ZAP70 (setting [1]), 0%; in the assay on p38-alpha, 0%; in the assay with p38-beta it was 0%; in the assay with p38-delta (setting [1]), 0%. The “%Inh” value in the assay on p38-gamma (setting [1]) is listed as 19%.

For `COc1ccc2nc(-c3cccc(C)n3)nc(Nc3ccncc3)c2c1` [GSK204919], the “%Inh” value with VRK2 is given as 33%; with WEE1 (setting [1]) it was 0%; with WEE2 (setting [1]), 2%; in the assay with WNK1 (setting [1]) it was 5%; with WNK2 (setting [1]), 3%; in the assay on WNK3 (setting [1]), 8%. For the same compound, the “%Inh” value was 9% with WNK4 (setting [1]); 19% with YANK1 (setting [1]); 2% with YANK2 (setting [1]); 18% with YANK3 (setting [1]); 13% in the assay on YES (setting [1]); 0% in the assay with YSK1 (setting [1]). The “%Inh” value in the assay with YSK4 (setting [1]) is 13%; in the assay with ZAK (setting [1]), 0%; in the assay on ZAP70 (setting [1]) it was 0%; in the assay on p38-alpha, 58%; with p38-beta it was 0%; in the assay with p38-delta (setting [1]), 12%. The “%Inh” value in the assay with p38-gamma (setting [1]) was found to be 0%.

Turning to `Fc1cc(Cl)ccc1Nc1ccnc2cc(I)ccc12` [GW551191], the “%Inh” value in the assay on VRK2 came to 0%; in the assay on WEE1 (setting [1]) it was 8%; with WEE2 (setting [1]), 0%; in the assay on WNK1 (setting [1]), 3%; with WNK2 (setting [1]), 11%; in the assay on WNK3 (setting [1]) it was 29%. In addition, the “%Inh” value in the assay with WNK4 (setting [1]) was 16%; in the assay with YANK1 (setting [1]), 16%; with YANK2 (setting [1]), 11%; with YANK3 (setting [1]), 20%; in the assay on YES (setting [1]), 15%; in the assay with YSK1 (setting [1]) it was 0%. Besides, the “%Inh” value in the assay on YSK4 (setting [1]) came to 49%; in the assay with ZAK (setting [1]) it was 20%; in the assay with ZAP70 (setting [1]), 0%; with p38-alpha, 30%; with p38-beta, 0%; in the assay with p38-delta (setting [1]), 41%. Besides, the “%Inh” value in the assay on p38-gamma (setting [1]) is reported as 1%.

Turning to `Cc1c(O)cccc1Nc1ccnc2ccc(C(F)(F)F)cc12.Cl` [GW466413], the “%Inh” value in the assay with VRK2 was found to be 26%; in the assay on WEE1 (setting [1]), 0%; in the assay with WEE2 (setting [1]), 0%; with WNK1 (setting [1]) it was 23%; with WNK2 (setting [1]), 17%; with WNK3 (setting [1]) it was 21%. Moreover, the “%Inh” value in the assay on WNK4 (setting [1]) is on record as 1%; in the assay with YANK1 (setting [1]), 0%; in the assay on YANK2 (setting [1]), 10%; in the assay on YANK3 (setting [1]), 15%; in the assay on YES (setting [1]), 20%; in the assay on YSK1 (setting [1]) it was 0%. Also, the “%Inh” value in the assay with YSK4 (setting [1]) was found to be 11%; in the assay on ZAK (setting [1]), 1%; in the assay with ZAP70 (setting [1]) it was 0%; in the assay with p38-alpha it was 0%; in the assay on p38-beta it was 0%; in the assay on p38-delta (setting [1]), 24%. Moreover, the “%Inh” value with p38-gamma (setting [1]) is recorded as 0%.

In the case of `CSc1nn2c(=O)cc(N3CCOCC3)nc2n1Cc1cccc(C(F)(F)F)c1C` [GSK2363608], the “%Inh” value in the assay with VRK2 was 0%; in the assay on WEE1 (setting [2]), 15% and 11%; in the assay with WEE2 (setting [2]) it was 9% and 10%; in the assay with WNK1 (setting [2]), 13% and 7%; with WNK2 (setting [2]) it was 14% and 22%; with WNK3 (setting [2]), 24% and 10%. In addition, the “%Inh” value in the assay on WNK4 (setting [2]) is 1% and 4%; in the assay on YANK1 (setting [2]), 0% and 3%; in the assay on YANK2 (setting [2]), 8% and 0%; with YANK3 (setting [2]) it was 0% and 68%; in the assay with YES (setting [2]) it was 19% and 22%; in the assay with YSK1 (setting [2]), 1% and 0%. For the same compound, the “%Inh” value in the assay on YSK4 (setting [2]) was 40% and 30%; with ZAK (setting [2]), 10% and 0%; in the assay on ZAP70 (setting [2]) it was 32% and 0%; in the assay with p38-alpha, 0%; in the assay on p38-beta, 0%; with p38-delta (setting [2]), 55% and 34%. In addition, the “%Inh” value in the assay with p38-gamma (setting [2]) is 7% and 0%.

In the case of `COc1ccc(Nc2nccc(NCCNC(=O)Nc3ccccc3F)n2)cc1` [GSK1379901], the “%Inh” value is 0% in the assay with VRK2; 13% in the assay on WEE1 (setting [1]); 0% in the assay with WEE2 (setting [1]); 11% with WNK1 (setting [1]); 0% in the assay on WNK2 (setting [1]); 29% in the assay on WNK3 (setting [1]). Further, the “%Inh” value was determined as 37% with WNK4 (setting [1]); 0% in the assay with YANK1 (setting [1]); 0% in the assay on YANK2 (setting [1]); 0% with YANK3 (setting [1]); 23% in the assay on YES (setting [1]); 0% in the assay with YSK1 (setting [1]). The “%Inh” value came to 45% with YSK4 (setting [1]); 37% in the assay with ZAK (setting [1]); 5% with ZAP70 (setting [1]); 20% with p38-alpha; 0% in the assay on p38-beta; 38% with p38-delta (setting [1]). For the same compound, in the assay with p38-gamma (setting [1]), the “%Inh” value is reported as 10%.

For `Fc1cc(Cl)ccc1Nc1ccnc2cc(-c3ccc(CN4CCCCC4)o3)ccc12` [GW560116], the “%Inh” value is listed as 38% in the assay with VRK2; 0% in the assay on WEE1 (setting [1]); 4% with WEE2 (setting [1]); 0% in the assay with WNK1 (setting [1]); 0% in the assay on WNK2 (setting [1]); 34% in the assay on WNK3 (setting [1]). Besides, the “%Inh” value with WNK4 (setting [1]) is recorded as 49%; in the assay on YANK1 (setting [1]), 0%; with YANK2 (setting [1]), 0%; in the assay on YANK3 (setting [1]) it was 0%; with YES (setting [1]), 1%; with YSK1 (setting [1]), 17%. In addition, the “%Inh” value with YSK4 (setting [1]) was 5%; in the assay on ZAK (setting [1]), 0%; in the assay with ZAP70 (setting [1]), 0%; in the assay on p38-alpha it was 36%; in the assay with p38-beta it was 0%; in the assay on p38-delta (setting [1]), 40%. Moreover, the “%Inh” value with p38-gamma (setting [1]) came to 9%.
